# Test results reported in the supplement of paper PMC4723716.
# ± gives the uncertainty stated by the source. The full ranking holds about 9,900 compounds; the median of “viability index relative to DMSO control” is about 1, and the lowest 2% start at about 0.85. Only a selection was taken, and the lowest values are over-represented in it overall.
# System: Plasmodium falciparum NF54 stage V gametocytes
# Experiment: viability index relative to DMSO control (fraction); higher = less gametocyte killing
# Conditions: 2.5 µM, incubation time: 72 h
# Method: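 Broad DOS informer set and blood-stage-active DOS compounds screened in duplicate at 2.5 µM against P. falciparum NF54 stage V gametocytes with the serum-free one-step SaLSSA (1536-well): 72 h at 37 °C under low oxygen, then saponin lysis and MitoTracker Red CMXRos staining, with high-content imaging. Viability index = viable-object count divided by the plate mean of DMSO wells (0 = killed, about 1 = inactive).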
# [1] = library set: Broad Institute DOS
# [2] = library set: Broad Institute Blood Stage
Structure (SMILES),viability index [1],viability index [2]
COc1ccc(CN(C)C[C@@H]2Oc3ccc(NC(=O)Nc4ccc5c(c4)OCO5)cc3CC(=O)N([C@H](C)CO)C[C@@H]2C)cc1,0.983 ± 0.077,–
CC(C)CC#Cc1ccc([C@H]2[C@@H](CO)N3CCCCN(C(=O)Nc4ccccc4)C[C@H]23)cc1,0.782 ± 0.084,–
CC(C)(C)S(=O)N1Cc2cc(C(=O)N3CCN(Cc4ccccc4)CC3)nc(-c3cccc(-c4cc5ccccc5o4)c3)c2[C@H]1CCO (some centres undefined),0.7362 ± 0.0068,–
COc1ccc(S(=O)(=O)N(C)C[C@H]2OCCCC[C@H](C)Oc3ccc(NC(=O)Cc4ccccc4)cc3C(=O)N([C@H](C)CO)C[C@@H]2C)cc1,0.994 ± 0.022,–
COc1ccc2c3c([C@@H](CO)N(C)C[C@]33CCN(CC3)C(=O)c3ccc4OCOc4c3)n(C)c2c1,0.9516 ± 0.0011,–
COc1ccc2c3c([nH]c2c1)[C@@H](CO)N(Cc1ccccc1)C[C@]31CCN(Cc2cncnc2)CC1,0.849 ± 0.064,–
COc1ccc(S(=O)(=O)Nc2ccc3c(c2)CC(=O)N([C@@H](C)CO)C[C@@H](C)[C@H](CN(C)C(=O)Nc2c(C)noc2C)O3)cc1,0.986 ± 0.019,–
C[C@@H]1CN([C@H](C)CO)S(=O)(=O)c2ccc(C#Cc3cccc(F)c3)cc2O[C@H]1CN(C)S(=O)(=O)c1cn(C)cn1,0.803 ± 0.052,–
C[C@H](NC(=O)C[C@@H]1C=C[C@H](NS(=O)(=O)c2cccc(F)c2)[C@H](CO)O1)c1ccccc1,1.08 ± 0.11,–
COc1ccc(S(=O)(=O)Nc2ccc3c(c2)CC(=O)N([C@H](C)CO)C[C@@H](C)[C@@H](CN(C)C(=O)Nc2c(C)noc2C)O3)cc1,1.101 ± 0.0069,–
Cc1cccc(S(=O)(=O)N2CC[C@@H]3[C@@H](CO)Nc4ccc(-c5ccccc5F)cc4[C@@H]32)c1,1.18 ± 0.029,–
CN(C)C(=O)c1ccc(-c2ccc([C@H]3[C@@H]4CN(Cc5ccccc5Cl)C[C@H]3N4)cc2)cc1,0.846 ± 0.021,–
COc1ccc2c3c([C@@H](CO)NC[C@]33CN(CC4CCOCC4)C3)n(C)c2c1,1.07 ± 0.029,–
CC(C)C#Cc1ccc([C@H]2[C@H](CO)N3C(=O)CN(C(=O)Cc4ccccc4)C[C@@H]23)cc1,1.08 ± 0.08,–
C[C@@H]1CCCCO[C@@H](CN(C)C(=O)C2CCCCC2)[C@@H](C)CN([C@@H](C)CO)C(=O)c2cc(NS(=O)(=O)c3ccccc3)ccc2O1,1.08 ± 0.023,–
CC(C)(C)[S@@](=O)N1Cc2cc(C(=O)NC3CCC3)nc(-c3cccc(Br)c3)c2[C@H]1CCO,0.994 ± 0.058,–
O=C(Nc1ccccc1F)N1CC(=O)N2[C@@H](CO)[C@H](c3ccc(-c4cccnc4)cc3)[C@@H]2C1,1.08 ± 0.028,–
COc1ccc2c3c([C@H](CO)N(Cc4ccccc4Cl)C[C@]33CCN(CC3)C(=O)CC3CC3)n(C)c2c1,0.922 ± 0.014,–
C[C@@H]1CN([C@@H](C)CO)C(=O)c2ccccc2-c2ccccc2CO[C@@H]1CN(C)Cc1cccc(C(=O)O)c1,0.974 ± 0.098,–
C[C@@H]1CN([C@H](C)CO)C(=O)c2ccccc2-c2ccccc2CO[C@@H]1CN(C)Cc1ccccc1C(F)(F)F,0.806 ± 0.11,–
COc1ccc(S(=O)(=O)Nc2ccc3c(c2)C(=O)N([C@@H](C)CO)C[C@H](C)[C@@H](CN(C)Cc2ccc(C(F)(F)F)cc2)OCCCC[C@@H](C)O3)cc1,0.829 ± 0.0097,–
Cc1ccccc1S(=O)(=O)N1C[C@@H]2N[C@H](C1)[C@H]2c1ccc(/C=C/c2ccccc2)cc1,1 ± 0.048,–
COc1ccc(S(=O)(=O)N(C)C[C@@H]2Oc3c(NC(=O)c4nc5ccccc5s4)cccc3C(=O)N([C@@H](C)CO)C[C@H]2C)cc1,0.979 ± 0.043,–
CO[C@@H]1CN(C)C(=O)c2cc(NS(C)(=O)=O)ccc2OC[C@@H](C)N(C(=O)C2CCOCC2)C[C@@H]1C,1.17 ± 0.07,–

Structure (SMILES),viability index [1],viability index [2]
C[C@@H]1CN([C@@H](C)CO)C(=O)c2ccccc2-c2ccccc2CO[C@@H]1CN(C)Cc1ccccc1C(F)(F)F,0.8276 ± 0.0015,–
CC(C)CC#Cc1ccc([C@H]2[C@@H](CO)N3CCCCN(C(=O)Nc4ccccc4)C[C@@H]23)cc1,1.02 ± 0.057,–
C[C@@H]1CN([C@@H](C)CO)C(=O)c2cc(NS(=O)(=O)c3cccs3)ccc2O[C@@H](C)CCCCO[C@H]1CN(C)C(=O)c1ccncc1,1.07 ± 0.045,–
C[C@H](CO)N1C[C@H](C)[C@H](CN(C)C(=O)c2cc(Cl)cc(Cl)c2)OCc2ccccc2-c2ccccc2C1=O,1.04 ± 0.066,–
COc1ccc2c3c([nH]c2c1)[C@@H](CO)N(Cc1cc(OC)cc(OC)c1)C[C@]31CN(C1)C(=O)Nc1c(C)noc1C,0.974 ± 0.12,–
O=C(Nc1ccccc1)N1CC(=O)N2[C@H](CO)[C@@H](c3ccc(C#CC4CCCCC4)cc3)[C@@H]2C1,1.04 ± 0.086,–
CN(C)C(=O)c1ccc(-c2ccc([C@@H]3[C@@H]4CN(Cc5ccc6c(c5)OCO6)C[C@H]3N4)cc2)cc1,1.05 ± 0.098,–
CC(C)NC(=O)Nc1ccc2c(c1)C(=O)N(C)[C@H]1CC[C@@H](CC(=O)NCc3ccc(F)cc3)O[C@H]1CO2,0.814 ± 0.17,–
COc1cccc(S(=O)(=O)N(C)C[C@@H]2OCc3ccccc3-c3c(n(C)c4ccccc34)C(=O)N([C@H](C)CO)C[C@@H]2C)c1,0.826 ± 0.058,–
CCCC(=O)Nc1ccc2c(c1)C(=O)N(C)C[C@@H](OC)[C@@H](C)CN(Cc1ccc(F)cc1)[C@@H](C)CO2,0.941 ± 0.11,–
C/C=C/c1ccc([C@H]2[C@@H](CNC(=O)CC3CC3)N(C(=O)CC)[C@H]2CO)cc1,1.05 ± 0.054,–
O=C(O)C[C@H]1C[C@H]2c3cc(NC(=O)Nc4ccc(C(F)(F)F)cc4)ccc3O[C@H]2[C@@H](CO)O1,1.06 ± 0.041,–
COc1ccc2c3c([C@H](CO)N(Cc4ccc5OCOc5c4)C[C@]33CN(C3)C(=O)c3ccc4OCOc4c3)n(C)c2c1,–,0.435 ± 0.088
O=C(Cc1cccnc1)N1CC(=O)N2[C@H](CO)[C@H](c3ccc(C#CC4CCCCC4)cc3)[C@H]2C1,0.801 ± 0.073,–
C[C@H](CO)N1C[C@H](C)[C@@H](CN(C)Cc2ccc(Oc3ccccc3)cc2)Oc2c(NC(=O)CCC(F)(F)F)cccc2C1=O,0.888 ± 0.11,–
COCC(=O)N1[C@H](C#N)[C@H](c2ccccc2-c2cccc(C)c2)[C@H]1CO,1.15 ± 0.053,–
O=C(Nc1ccc(F)cc1)N1CC(=O)N2[C@@H](CO)[C@H](c3ccc(C#Cc4cccnc4)cc3)[C@@H]2C1,1.11 ± 0.058,–
COc1cccc(C#Cc2ccc3c(c2)O[C@@H](CN(C)C(=O)CN2CCOCC2)[C@@H](C)CN([C@H](C)CO)S3(=O)=O)c1,0.966 ± 0.13,–
COc1ccc2c3c([nH]c2c1)[C@@H](CO)N(C[C@]31CN(CC2CC2)C1)C(=O)CN(C)C,0.939 ± 0.018,–
O=C(Nc1cccc(F)c1)N1CCCCN2[C@H](CO)[C@H](c3ccc(C#Cc4cccnc4)cc3)[C@@H]2C1,1.05 ± 0.024,–
COc1ccc2c3c([nH]c2c1)[C@@H](CO)N(Cc1nccs1)C[C@]31CN(Cc2ccncc2)C1,1.02 ± 0.079,–
OC[C@H]1[C@H](c2ccc(C#Cc3ccccc3F)cc2)[C@@H]2CN(CC3CCOCC3)CCCCN12,0.8726 ± 0.0019,–
N#Cc1cccc(-c2ccc([C@@H]3[C@@H](CO)N4CCCCN(Cc5ccccc5F)C[C@H]34)cc2)c1,0.889 ± 0.028,–
Cc1noc(C)c1NC(=O)Nc1cccc2c1O[C@H](CN(C)Cc1ccc(C(=O)Nc3ccccc3N)cc1)[C@@H](C)CN([C@H](C)CO)C2=O,0.961 ± 0.023,–

Structure (SMILES),viability index [1],viability index [2]
COc1ccc(S(=O)(=O)Nc2ccc3c(c2)CC(=O)N([C@@H](C)CO)C[C@@H](C)[C@@H](CN(C)Cc2ccc(C(=O)Nc4ccccc4N)cc2)O3)cc1,0.844 ± 0.012,–
COc1ccc(S(=O)(=O)Nc2ccc3c(c2)CC(=O)N([C@@H](C)CO)C[C@H](C)[C@@H](CN(C)Cc2ccc(C(=O)Nc4ccccc4N)cc2)O3)cc1,0.872 ± 0.11,–
C[C@H]1CN([C@@H](C)CO)C(=O)c2ccccc2-c2ccccc2CO[C@@H]1CN(C)Cc1ccccc1C(F)(F)F,0.843 ± 0.028,–
Cc1ccc(S(=O)(=O)Nc2cccc3c2O[C@H](CN(C)C(=O)Nc2ccc(C(F)(F)F)cc2)[C@H](C)CN([C@H](C)CO)C3=O)cc1,1.07 ± 0.04,–
C[C@H](CO)N1C[C@H](C)[C@@H](CN(C)C(=O)c2ccccc2)Oc2ncc(C#Cc3ccccc3)cc2C1=O,0.963 ± 0.029,–
C[C@@H]1CCn2nncc2COC[C@H]2CCCN2C1=O,1.04 ± 0.058,–
Cc1ccccc1S(=O)(=O)Nc1ccc2c(c1)C(=O)N(C)[C@@H]1CC[C@H](CC(=O)O)O[C@@H]1CO2,1.01 ± 0.033,–
Cc1ccccc1-c1ccc2c(c1)O[C@@H](CN(C)C(=O)Nc1ccc(C(F)(F)F)cc1)[C@@H](C)CN([C@@H](C)CO)S2(=O)=O,0.838 ± 0.12,–
COc1ccc(NC(=O)N2C[C@@H]3[C@H](c4ccccc42)[C@H](CO)N3Cc2ccccn2)cc1,0.993 ± 0.11,–
CCC(=O)NC[C@H]1[C@@H](c2ccc(-c3ccc(C#N)cc3)cc2)[C@@H](CO)N1CCC(F)(F)F,1.01 ± 0.028,–
N#Cc1ccc(-c2ccc3c(c2)[C@H]2[C@H](CCN2C(=O)C2CCCCC2)[C@H](CO)N3)cc1,1.11 ± 0.057,–
O=C(C[C@H]1CC[C@@H]2[C@H](COC[C@H](O)CN2Cc2ccc(C(F)(F)F)cc2)O1)N1CCc2ccccc2C1,0.846 ± 0.011,–
Cc1noc(C)c1S(=O)(=O)N(C)C[C@@H]1Oc2c(NC(=O)c3ccc(-c4nccs4)cc3)cccc2C(=O)N([C@@H](C)CO)C[C@H]1C,0.828 ± 0.018,–
CC(C)C#Cc1ccc([C@H]2[C@H]3CN(C(=O)Cc4ccccc4)CC(=O)N3[C@H]2CO)cc1,1.045 ± 0.0096,–
C[C@H](CO)N1C[C@H](C)[C@H](CN(C)Cc2ccc3c(c2)OCO3)Oc2ncc(-c3cccc(C(F)(F)F)c3)cc2C1=O,0.976 ± 0.025,–
C[C@H](CO)N1C[C@H](C)[C@H](CN(C)C(=O)Nc2ccc3c(c2)OCO3)Oc2c(NC(=O)c3nc4ccccc4s3)cccc2C1=O,0.987 ± 0.021,–
CC(=O)N1[C@H](CO)[C@@H](c2ccccc2)C12CN(Cc1ccc(Cl)cc1)C2,1.06 ± 0.056,–
COc1ccc(S(=O)(=O)Nc2ccc3c(c2)CC(=O)N([C@@H](C)CO)C[C@H](C)[C@H](CN(C)Cc2ccc(C(=O)Nc4ccccc4N)cc2)O3)cc1,0.993 ± 0.024,–
C[C@@H]1CN([C@@H](C)CO)C(=O)c2c(c3ccccc3n2C)-c2ccccc2CO[C@H]1CN(C)C(=O)Nc1ccccc1C(F)(F)F,0.805 ± 0.084,–
COc1cccc(CN2CCCCN3[C@H](CO)[C@@H](c4ccc(C#Cc5cccnc5)cc4)[C@@H]3C2)c1,–,0.841 ± 0.06
CC(C)C(=O)Nc1ccc2c(c1)C(=O)N(C)[C@H]1CC[C@@H](CC(=O)NCCc3ccccc3)O[C@@H]1CO2,1.03 ± 0.06,–
O=C(c1ccccn1)N1CC2(C1)[C@@H](c1ccccc1)[C@@H](CO)N2C(=O)C1CCCCC1,1.041 ± 0.0089,–
C[C@H](CO)N1C[C@H](C)[C@H](CN(C)C(=O)Nc2ccc(C(F)(F)F)cc2)Oc2c(NC(=O)c3ccc(-c4nccs4)cc3)cccc2C1=O,1.04 ± 0.021,–
